A short description of experiment [1]: qHTS profiling of the MIPE4 collection as inhibitors of Plasmodium falciparum (3D7) proliferation (AID 743344).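 Also: scaled between DMSO vehicle wells and 0.29 µM artemisinin as full inhibition.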 The conditions noted are these: P. falciparum 3D7 in erythrocytes, SYBR Green DNA fluorescence, 72 h; at 28.5 µM unless noted. In a few lines: (§1)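 Parasite DNA was quantified by SYBR Green I fluorescence (ex 485, em 535 nm) after overnight lysis in saponin/Triton buffer at room temperature. Cultures at 0.3% parasitemia and 2.5% hematocrit were first exposed to compound for 72 h at 37 C; signals were normalised to artemisinin (0.29 uM) and vehicle wells.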
(qHTS replaces the single test concentration by a dilution series.)

A short description of experiment [2]: qHTS profiling of the MIPE4 collection as inhibitors of Plasmodium falciparum (DD2) proliferation (AID 743345). The conditions noted are these: P. falciparum Dd2 in erythrocytes, SYBR Green DNA, 72 h; at 28.5 µM unless noted. In a few lines: as §1
Experiment [3] in a line: qHTS profiling of the MIPE4 collection as inhibitors of Plasmodium falciparum (DD2) proliferation (Rep 2) (AID 743346). As to conditions: P. falciparum Dd2 in erythrocytes, SYBR Green DNA, 72 h; at 28.5 µM unless noted. The procedure, abridged: as §1
A short description of experiment [4]: qHTS profiling of the MIPE4 collection as inhibitors of Plasmodium falciparum (HB3) proliferation (AID 743347).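 Also: plate controls were DMSO vehicle wells for no effect and artemisinin wells for full effect.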 As to conditions: P. falciparum HB3 in erythrocytes, SYBR Green DNA, 72 h; at 28.5 µM unless noted. In a few lines:
as §1

A short description of experiment [5]: High-throughput drug toxicity screening in the BPDCN cell line Gen2.2 (AID 1224824).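 Also: cells exposed to compounds for 48 h before reading.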 As to conditions: Gen2.2 BPDCN cells; at 45.8 µM (top of the series) unless noted. The procedure, abridged:
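CellTiter-Glo luminescence read after 48 h compound exposure at 37 C defines viability; percent activity set with DMSO as 100% and bortezomib (9.2 uM final) as 0%. 500 exponentially growing cells per well, RPMI plus 10% FBS.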

Experiment [6] in a line: High-throughput drug toxicity screening in the BPDCN cell line Cal-1 (AID 1224825). As to conditions: Cal-1 BPDCN cell viability, qHTS; at 45.8 µM (top of the series) unless noted. The procedure, abridged: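 Percent activity derived from CellTiter-Glo luminescence, scaling DMSO to 100% and 9.2 uM final bortezomib to 0%. BPDCN Cal-1 cells (500/well, RPMI plus 10% FBS) incubated with compounds 48 hours at 37C before reading.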

Experiment [7] can be described thus: qHTS assay for measurement of the activity of small molecule inhibitors on Zika virus induced Caspase-3 activity in human iPSC derived neural progenitor cells (hNPCs) (AID 1224857; active = well fitted curve in the direction sought with a large enough effect; an effect the other way counts as inactive or inconclusive; also: % of control where 0% means no effect; nearly all actives have a fitted effect of over 65% in size). The procedure, abridged: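 Values are percent inhibition of virus-induced caspase-3/7 signal, scaled between uninfected cells and ZIKV-infected cells. Infection used 2 FFU/cell for 6 h after 1 h compound exposure.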

Experiment [8] is described as follows: qHTS assay for measurement of the activity of small molecule inhibitors on Zika virus induced Caspase-3 activity in human astrocytoma cells (AID 1224859; active = well fitted curve in the direction sought with a large enough effect; an effect the other way counts as inactive or inconclusive;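 also: plate controls were ZIKV-infected untreated cells for no effect and uninfected cells for full effect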). In a few lines:
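Compound added 1 h pre-infection; ZIKV 2 FFU/cell on SNB-19 cells, 6 h, 37 C/5% CO2. Caspase-Glo 3/7 luminescence; values as % inhibition of ZIKV-induced caspase activity.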

Experiment [9] is described as follows: qHTS Screen of the MIPE 4.0 Collection Against Ewings Sarcoma (RDES) (AID 1259252; active = well fitted curve in the direction sought with a large enough effect; an effect the other way counts as inactive or inconclusive; also: nearly all actives have a fitted effect of over 35% in size; also: potency is read from the fitted curve at half-maximal effect). In a few lines: (§2)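 Cells plated in serum-containing RPMI (5% FBS) and treated with compound dilutions for 48 h. Readout luminescent viability; normalization relied on vehicle (no inhibition) and media-only columns (full inhibition).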
Experiment [10] can be described thus: qHTS Screen of the MIPE 4.0 Collection Against Ewings Sarcoma (TC71) (AID 1259253; active = well fitted curve in the direction sought with a large enough effect; an effect the other way counts as inactive or inconclusive; also: nearly all actives have a fitted effect of over 40% in size; also: potency is read from the fitted curve at half-maximal effect). The procedure, abridged: as §2
Experiment [11] is described as follows: qHTS profiling for inhibitors of Plasmodium falciparum (HB3) proliferation (AID 743324; active = well fitted curve in the direction sought with a large enough effect; an effect the other way counts as inactive or inconclusive;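 also: 100% = DMSO vehicle wells and 0% = artemisinin-treated control wells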). As to conditions: Plasmodium falciparum HB3 blood-stage proliferation; at 28.7 µM (top of the series) unless noted. The procedure, abridged:
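SYBR Green fluorescence (485 ex/535 em) of lysed cultures, incubated overnight at room temperature in the dark, quantifies parasite DNA. Infected erythrocytes at 0.3% parasitemia and 2.5% hematocrit were exposed 72 h; values normalized to DMSO and 0.29 uM artemisinin controls.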

Experiment [12] is described as follows: qHTS Screen of the MIPE 4.0 Collection Against Ewings Sarcoma (TC32) (AID 1259256; active = well fitted curve in the direction sought with a large enough effect; an effect the other way counts as inactive or inconclusive; also: nearly all actives have a fitted effect of over 45% in size; also: potency is read from the fitted curve at half-maximal effect). The procedure, abridged:
as §2

Experiment [13] in a line: qHTS Screen of the MIPE 4.0 Collection Against Ewings Sarcoma (EW8) (AID 1259255; active = well fitted curve in the direction sought with a large enough effect; an effect the other way counts as inactive or inconclusive; also: potency is read from the fitted curve at half-maximal effect; nearly all actives have a fitted effect of over 35% in size). The procedure, abridged: as §2
Experiment [14] in a line: Identifying Small Molecule Inhibitors of Pancreatic Cancer Stem Cells (SN12C, Adherent) (AID 1259358; active = well fitted curve in the direction sought with a large enough effect; an effect the other way counts as inactive or inconclusive;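 also: cell survival measured after 48 h of compound exposure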). The procedure, abridged:
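Pre-formed 14-day tumor spheroids or adherent cells dosed and incubated 48 h, 37C, 5% CO2. Viability assessed by CellTiter-Glo.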

Experiment [15] in a line: Identifying Small Molecule Inhibitors of Pancreatic Cancer Stem Cells (SN12C, Spheroid) (AID 1259360; active = well fitted curve in the direction sought with a large enough effect; an effect the other way counts as inactive or inconclusive;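 also: 100% = DMSO-treated cells and 0% = wells without cells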). As to conditions: Potency: SN12C spheroid viability. The procedure, abridged:
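Endpoint: ATP-based luminescence, 48 h drug exposure. Bortezomib at 9.2 uM final as full-kill control; DMSO vehicle as negative control; activity normalized between vehicle and cell-free wells.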

Results filed as inconclusive are left out. The source made the active and inactive calls. Unless noted, no rule for the calls is given here.

We go through eight compounds from PubChem BioAssay (NCATS).

As for `O=C(CO)N1CCC(c2[nH]nc(-c3ccc(Cl)cc3)c2-c2ccncn2)CC1`, the parasite growth, % of DMSO control in experiment [1] was 25.8%. Moreover, the parasite growth remaining, % of DMSO control (lower = more inhibition) in experiment [2] amounted to 82.9%. Also, the parasite growth, % of control (lower = inhibition) in experiment [3] is 53.8%. The same compound returned a growth, % of control in experiment [4] of 30.6%. Moreover, in experiment [5], the cell viability, % of control (lower = more cytotoxic) was 421%. Moreover, in experiment [6], the viability (% of control) turned out to be 97.4%. Besides, the Potency entry in experiment [7], in experiment [8], in [9] and in experiment [10] was “inactive” throughout.

Turning to `CC(C)C[C@@H](C(=O)N[C@H](C(=O)OC1CCCC1)c1ccccc1)[C@H](O)C(=O)NO`, the remaining proliferation (% of control), lower = more inhibition in [11] was 11%. Moreover, in experiment [1], the parasite growth, % of DMSO control was 15.1%. The compound further displayed a parasite growth remaining, % of DMSO control (lower = more inhibition) in experiment [2] of 21.7%. In addition, the parasite growth, % of control (lower = inhibition) in experiment [3] turned out to be 29%. Also, the growth, % of control in experiment [4] was found to be 7.8%. Further, the cell viability, % of control (lower = more cytotoxic) in [5] was 6.81%. In experiment [6], the viability (% of control) was determined as 8.67%. Moreover, the Potency result in experiment [7] and in experiment [8] was “inactive” throughout. Besides, the figures for the Potency in [9] and in [10] were 26.4 µM (active) and 18.7 µM (active), respectively.

In [2], `O=S(=O)(O)c1ccc2cc(N=Nc3cc(S(=O)(=O)O)c4cccnc4c3O)ccc2c1` registered a parasite growth remaining, % of DMSO control (lower = more inhibition) of 87.9%. Besides, in experiment [3], the parasite growth, % of control (lower = inhibition) was 77.8%. In experiment [4], the growth, % of control turned out to be 47.7%. Further, the cell viability, % of control (lower = more cytotoxic) in experiment [5] came to 63.9%. The viability (% of control) in experiment [6] was determined as 89.1%. For the same compound, the Potency result in [7] and in experiment [8] was “inactive” throughout. For the same compound, the Potency was 18.7 µM (active) in [9], 14.8 µM (active) in experiment [10] and 16.6 µM (active) in experiment [12].

Compound `O=C1Nc2ccc(I)cc2C1=Cc1cc(Br)c(O)c(Br)c1` showed a parasite growth, % of DMSO control in [1] of 20.7%. For the same compound, in experiment [2], the parasite growth remaining, % of DMSO control (lower = more inhibition) was 30.6%. The same compound yielded a parasite growth, % of control (lower = inhibition) in experiment [3] of 32.9%. The compound also yielded a growth, % of control in [4] of 17.7%. In [5], the cell viability, % of control (lower = more cytotoxic) was 562%. Besides, the viability (% of control) in [6] came out at 106%. The Potency entry in [7] and in [8] was “inactive” in each case. In addition, the figures for the Potency in [9], in experiment [10] and in experiment [12] were 18.7 µM (active), 18.7 µM (active) and 20.9 µM (active), respectively.

Turning to `COc1ccc(-c2cc(=O)c3c(O)cc(O[C@@H]4O[C@H](CO[C@@H]5O[C@@H](C)[C@H](O)[C@@H](O)[C@@H]5O)[C@@H](O)[C@H](O)[C@@H]4O)cc3o2)cc1O`, the parasite growth, % of DMSO control in [1] came to 30.1%. For the same compound, the parasite growth remaining, % of DMSO control (lower = more inhibition) in experiment [2] came out at 28.6%. In [3], this compound returned a parasite growth, % of control (lower = inhibition) of 33.2%. In experiment [5], the cell viability, % of control (lower = more cytotoxic) worked out at 93%. The viability (% of control) in [6] was 111%. In addition, the Potency entry in experiment [7] and in experiment [8] was “inactive” in each case. For the same compound, the Potency was 18.7 µM (active) in [9], 18.7 µM (active) in [10] and 26.4 µM (active) in [12].

In experiment [1], `CCC[C@H](Nc1nc(-c2ccc(NC(=O)NCC)c(OC)c2)ncc1C)c1cccnc1` gave a parasite growth, % of DMSO control of 4.72%. The compound also came in with a parasite growth remaining, % of DMSO control (lower = more inhibition) in experiment [2] of 7.78%. This compound also showed a parasite growth, % of control (lower = inhibition) in experiment [3] of 20.1%. Besides, the growth, % of control in experiment [4] was determined as 4.28%. Besides, the cell viability, % of control (lower = more cytotoxic) in experiment [5] stood at 9.57%. Moreover, the viability (% of control) in experiment [6] came out at 4.63%. Also, the Potency result in experiment [7], in experiment [8] and in experiment [12] was “inactive” in each case. Also, the Potency in experiment [9] and in experiment [10] was 0.0093 µM (active) each time.

`Fc1ccc(C(c2ccc(F)cc2)N2CCN(CC=Cc3ccccc3)CC2)cc1` showed a parasite growth remaining, % of DMSO control (lower = more inhibition) in [2] of 14.4%. Moreover, in experiment [3], the parasite growth, % of control (lower = inhibition) was 44.1%. For the same compound, the growth, % of control in experiment [4] amounted to 5.16%. Further, the cell viability, % of control (lower = more cytotoxic) in experiment [5] was 18.7%. Moreover, the viability (% of control) in [6] turned out to be 30.9%. Moreover, the Potency result in experiment [7], in experiment [8] and in experiment [9] was “inactive” each time. For the same compound, the Potency in experiment [13] is 16.6 µM (active).

`CN(C)CCCNC(=O)c1ccc(-c2cc(O)c3ncccc3c2)cc1` had a remaining proliferation (% of control), lower = more inhibition in experiment [11] of 5.15%. In [1], this compound yielded a parasite growth, % of DMSO control of 25.8%. Moreover, the parasite growth remaining, % of DMSO control (lower = more inhibition) in experiment [2] came out at 15.1%. The compound further yielded a parasite growth, % of control (lower = inhibition) in experiment [3] of 23.5%. This compound returned a growth, % of control in experiment [4] of 8.59%. In experiment [5], the cell viability, % of control (lower = more cytotoxic) was 48.4%. The viability (% of control) in [6] was found to be 19.6%. Besides, the Potency entry in [7], in experiment [8], in [14] and in experiment [15] was “inactive” throughout. Also, the Potency is 16.6 µM (active) in [9], 14.8 µM (active) in experiment [13] and 14.8 µM (active) in experiment [12].
